Assay results published in PubChem BioAssay.
Several values for one entry are separate records, joined by “and”; a condition that tells them apart may be missing. Identical values can stand only once. For some of these results: Potency and affinity values are given separately. Activity calls are given as the source filed them.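 Rule for the calls, unless noted: active = normalized viability below 100% at a tested concentration; inactive = the rest.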

Experiments:
[1] = P. berghei load reduction in hepatocytes – cell-based, HepG2, luciferase luminescence, HepG2 viability, primary screen (AID 624349);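 note: 100% = mean of DMSO negative control wells on the same plate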; conditions: P. berghei liver stage in HepG2, luciferase luminescence, concentration not given here; parasite load remaining: stronger effect = lower value; viability: measured here: HepG2 viability without parasites
[2] = signal quenchers or enhancers, Cy5 substrate/SSB – biochemical, NIH Clinical Collection, E. coli SSB, artefact control for HCV NS3 helicase inhibitor project (AID 743268; call rule not given here); conditions: Cy5-oligo bound E. coli SSB, fluorescence interference
[3] = modulation of C. elegans fzo-1 (AID 1259413; call rule not given here;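 note: fzo-1 mutant C. elegans worms in liquid wells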); conditions: C. elegans fzo-1 modulator screen, mean read-out; stronger effect = higher value
[4] = drug combination growth inhibition, ovarian cancer – cell-based, oncology-focused library, rucaparib conditional, profiling panel (AID 1508598); conditions: patient-derived ovarian cancer cells, CellTiter-Glo viability, 144 h, stronger effect = lower value
[5] = galactose survival enhancers in mitochondrial complex I cybrids – cell-based, galactose medium, ATP luminescence, primary screen (AID 1645843;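 active = z-score of at least 1.8 in each of two replicates, scored against plate mean and spread of sample wells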;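 note: positive z means more ATP and so rescue of galactose-driven cybrid death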); conditions: complex I mutant cybrid cells, 72 h, stronger effect = higher value
F380Y/beta1 = assay: BK channel mutant inhibitors and activators – cell-based, U2OS BacMam, thallium flux, beta subunits, selectivity assay, profiling panel (AID 1259406;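 active = thallium flux through the channel raised or lowered by more than 3 SD from vehicle-only wells, actives on both sides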;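 note: initial slope of Thallos dye fluorescence rise after thallium is added; log ratio against the mean of 0.3% DMSO vehicle wells on the same plate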); conditions: U2OS BacMam BK variants, at 30 µM
F380Y/beta4 = assay: as above; conditions: U2OS BacMam BK variants, at 30 µM
R275C = assay: as above; conditions: U2OS BacMam BK variants, at 30 µM
R275C/beta1 = assay: as above; conditions: U2OS BacMam BK variants, at 30 µM
R275C/beta2Delta = assay: as above; conditions: U2OS BacMam BK variants, at 30 µM
R275C/beta4 = assay: as above; conditions: U2OS BacMam BK variants, at 30 µM
R275C/Slo1WT/beta2 = assay: as above; conditions: U2OS BacMam BK variants, at 30 µM
[6] = blockers of polyQ-driven CASP3 activation – cell-based (AID 1583); conditions: polyglutamine-induced caspase-3 activation, cell assay; stronger effect = higher value;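 tested at 10 µM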
[7] = yeast 75Q aggregation reduction – 75Q-TubU reporter (AID 1593); conditions: Yeast 75Q polyglutamine aggregation reporter
[8] = restoration of touch response, mutant HTT neurons – whole organism, C. elegans mechanosensory neurons, N-terminal huntingtin (AID 1599); conditions: C. elegans polyQ-huntingtin mechanosensory neurons, stronger effect = higher value
[9] = blockers of cytochrome c efflux from mitochondria – biochemical, purified mitochondria (AID 1603); conditions: stronger effect = lower value;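 note: mouse liver mitochondria challenged with calcium chloride; signal normalized to the plate average as 100%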
[10] = polyglutamine aggregate formation blockers (AID 1604); conditions: polyglutamine-induced protein aggregation inhibition assay; stronger effect = higher value; tested at 2.5 µM
[11] = glutamate transport activators, MN-1 cells, MN-1 cell line (AID 1612); conditions: MN-1 motor neuron cells, stronger effect = higher value;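 note: tested at 1 µM final; 0% = mean of DMSO vehicle wells on each plate; positive means more glutamate uptake than control and negative means less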
[12] = 75Q-TubH aggregate inhibition, S. cerevisiae, yeast (AID 1616); conditions: S. cerevisiae 75Q-TubH polyglutamine aggregation suppression; stronger effect = higher value
[13] = compounds altering viability of human ES cells (AID 493140; call rule not given here;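 note: cells exposed to compounds for four days before counting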); conditions: human embryonic stem cell survival screen; stronger effect = higher value

CN(CCOc1ccc(CC2SC(=O)NC2=O)cc1)c1ccccn1 (centres undefined)
80.3% and 91.8% and 74.9%: viability [1]
active: viability ([4]; at 0.000305 µM, OCI-P5x cells, with rucaparib 20 µM, 100% = cells with rucaparib alone) 91.6% | viability ([4]; at 0.000305 µM, OCI-P5x cells, without rucaparib) 99.1% | viability ([4]; at 0.00488 µM, OCI-P5x cells, with rucaparib 20 µM, 100% = cells with rucaparib alone) 96.3% | log fold change Tl+ flux (F380Y/beta1) 0.17 and 0.199 | log fold change Tl+ flux (R275C/beta1) 0.113 and 0.178
inactive: fluorescence ratio [2] 1.05 and 0.99 | mean signal [3] 290 | viability ([4]; at 0.000305 µM, OCI-C5x cells, with rucaparib 10 µM, 100% = cells with rucaparib alone) 112% | viability ([4]; at 0.000305 µM, OCI-C5x cells, without rucaparib) 124% | viability ([4]; at 0.00122 µM, OCI-C5x cells, with rucaparib 10 µM, 100% = cells with rucaparib alone) 116% | viability ([4]; at 0.00122 µM, OCI-C5x cells, without rucaparib) 133% | viability ([4]; at 0.00122 µM, OCI-P5x cells, with rucaparib 20 µM, 100% = cells with rucaparib alone) 104% | viability ([4]; at 0.00122 µM, OCI-P5x cells, without rucaparib) 108% | viability ([4]; at 0.00488 µM, OCI-C5x cells, with rucaparib 10 µM, 100% = cells with rucaparib alone) 123% | viability ([4]; at 0.00488 µM, OCI-C5x cells, without rucaparib) 129% | viability ([4]; at 0.00488 µM, OCI-P5x cells, without rucaparib) 106% | viability ([4]; at 0.0195 µM, OCI-C5x cells, with rucaparib 10 µM, 100% = cells with rucaparib alone) 114% | viability ([4]; at 0.0195 µM, OCI-C5x cells, without rucaparib) 137% | viability ([4]; at 0.0195 µM, OCI-P5x cells, with rucaparib 20 µM, 100% = cells with rucaparib alone) 108% | viability ([4]; at 0.0195 µM, OCI-P5x cells, without rucaparib) 116% | viability ([4]; at 0.0781 µM, OCI-C5x cells, with rucaparib 10 µM, 100% = cells with rucaparib alone) 106% | viability ([4]; at 0.0781 µM, OCI-C5x cells, without rucaparib) 128% | viability ([4]; at 0.0781 µM, OCI-P5x cells, with rucaparib 20 µM, 100% = cells with rucaparib alone) 103% | viability ([4]; at 0.0781 µM, OCI-P5x cells, without rucaparib) 113% | viability ([4]; at 0.313 µM, OCI-C5x cells, with rucaparib 10 µM, 100% = cells with rucaparib alone) 110% | viability ([4]; at 0.313 µM, OCI-C5x cells, without rucaparib) 148% | viability ([4]; at 0.313 µM, OCI-P5x cells, with rucaparib 20 µM, 100% = cells with rucaparib alone) 106% | viability ([4]; at 0.313 µM, OCI-P5x cells, without rucaparib) 119% | viability ([4]; at 1.25 µM, OCI-C5x cells, with rucaparib 10 µM, 100% = cells with rucaparib alone) 107% | viability ([4]; at 1.25 µM, OCI-C5x cells, without rucaparib) 131% | viability ([4]; at 1.25 µM, OCI-P5x cells, with rucaparib 20 µM, 100% = cells with rucaparib alone) 101% | viability ([4]; at 1.25 µM, OCI-P5x cells, without rucaparib) 115% | viability ([4]; at 5 µM, OCI-C5x cells, with rucaparib 10 µM, 100% = cells with rucaparib alone) 106% | viability ([4]; at 5 µM, OCI-C5x cells, without rucaparib) 133% | viability ([4]; at 5 µM, OCI-P5x cells, with rucaparib 20 µM, 100% = cells with rucaparib alone) 103% | viability ([4]; at 5 µM, OCI-P5x cells, without rucaparib) 116% | z-score [5] 0.19 and 0.27 | log fold change Tl+ flux (F380Y/beta4) -0.0318 and 0.0667 | log fold change Tl+ flux (R275C) 0.0457 and 0.0237 | log fold change Tl+ flux (R275C/beta2Delta) 0.0398 and 0.0538 | log fold change Tl+ flux (R275C/beta4) 0.0706 and 0.0705 | log fold change Tl+ flux (R275C/Slo1WT/beta2) -0.0105 and 0.0261

CO[C@@]1(NC(=O)Cc2cccs2)C(=O)N2C(C(=O)O)=C(COC(N)=O)CS[C@@H]21
-21.4%: glutamate uptake change [11]
inactive: survival [13] 2.08 | fluorescence ratio [2] 1.06 | mean signal [3] 248 | z-score [5] -0.58 | log fold change Tl+ flux (F380Y/beta1) -0.00712 | log fold change Tl+ flux (F380Y/beta4) -0.02 | log fold change Tl+ flux (R275C) 0.0592 | log fold change Tl+ flux (R275C/beta1) 0.00671 | log fold change Tl+ flux (R275C/beta2Delta) -0.0512 | log fold change Tl+ flux (R275C/beta4) 0.0012 | log fold change Tl+ flux (R275C/Slo1WT/beta2) 0.00869
27.8%: inhibition of aggregation [10]
0.94: cytochrome c release ratio [9]
0.182: aggregation suppression score [12]
10%: inhibition [6]
0.25: score [7]
-4.75: rescue above control [8]

OCCN1CCN(CCCN2c3ccccc3Sc3ccc(C(F)(F)F)cc32)CC1
-9.51%: glutamate uptake change [11]
0: rescue above control [8]
active: fluorescence ratio [2] 0.8 | log fold change Tl+ flux (F380Y/beta1) 0.117 | log fold change Tl+ flux (F380Y/beta4) 0.354 | log fold change Tl+ flux (R275C/beta1) 0.409 | log fold change Tl+ flux (R275C/beta4) 0.23
2.24: cytochrome c release ratio [9]
51.3%: inhibition of aggregation [10]
1.32: score [7]
inactive: survival [13] 5.33 | mean signal [3] 243 | z-score [5] -1.04 and -1.87 and -0.735 | log fold change Tl+ flux (R275C) -0.11 | log fold change Tl+ flux (R275C/beta2Delta) 0.0662 | log fold change Tl+ flux (R275C/Slo1WT/beta2) -0.0356
1.51: aggregation suppression score [12]
-7.66%: inhibition [6]
